From PubChem BioAssay (Tox21)
Inconclusive results are not listed. The source made the active and inactive calls. Unless noted, calls follow the shape of the dose curve; as a rule, active = well fitted curve in the direction sought with a large enough effect in the repeat runs; inconclusive = weak or mixed curves; inactive = no such curve, though single readings can be large; an effect the other way counts as inactive or inconclusive.

Key:
[1] = qHTS assay to identify small molecule agonists of the vitamin D receptor (VDR) signaling pathway - cell viability counter screen (AID 743224); also: series mostly up to about 63 µM; % is scaled to controls: 0 for no effect and ±100 for the full control effect; nearly all actives have a fitted effect of over 50% in size
Method in brief: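 Cells: VDR-bla, 2,000/well, settled 4 h. Treatment: compounds in DMSO, 16 h, 37C/5% CO2. Readout: CellTiter-Glo luminescence after 30 min RT.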

[2] = qHTS assay to identify small molecule agonists of the NFkB signaling pathway (AID 1159509; active = well fitted curve in the direction sought with a large enough effect in the signal ratio in the repeat runs, not every such curve was filed as active; the % refers to the signal ratio; also: series mostly up to about 61 µM; % is scaled to controls: 0 for no effect and ±100 for the full control effect)
Method in brief: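 Beta-lactamase reporter assay run in quantitative high-throughput format on an NF-kB-responsive ME-180 line, with 5 hr compound treatment and a FRET-based blue/green fluorescence readout.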

[3] = qHTS assay to identify small molecule agonists of the NFkB signaling pathway - cell viability counter screen (AID 1159515; calls by dose curve; also: series mostly up to about 61 µM; % is scaled to controls: 0 for no effect and ±100 for the full control effect; nearly all actives have a fitted effect of over 55% in size)
Method in brief: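 Cells are seeded (2,000 NFkB-bla ME-180 per well), rested overnight, and dosed with DMSO-dissolved compounds for 5 hr at 37 C. Viability is then read by CellTiter-Glo luminescence after 30 min at room temperature.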

[4] = qHTS assay to identify small molecule agonists of the endoplasmic reticulum stress response signaling pathway (AID 1159516; active = well fitted activation curve with a large enough effect in the signal ratio in the repeat runs, not every such curve was filed as active; the % refers to the signal ratio; also: % is scaled to controls: 0 for no effect and ±100 for the full control effect)
Method in brief: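 Cells are seeded at 1,500 per well and incubated overnight. Compounds in DMSO are added for 5 hr at 37 C, then beta-lactamase FRET substrate for 2 hr at room temperature, and fluorescence at 460 and 530 nm is measured.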

[5] = qHTS assay to identify small molecule agonists of the endoplasmic reticulum stress response signaling pathway - cell viability counter screen (AID 1159517; calls by dose curve;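 also: HeLa cells carrying an ER stress response element beta-lactamase reporter; series mostly up to about 61 µM; % is scaled to controls: 0 for no effect and ±100 for the full control effect; nearly all actives have a fitted effect of over 50% in size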)
Method in brief: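 After overnight attachment, ESRE-bla HeLa cells were treated with Tox21 library compounds for 5 hr. CellTiter-Glo luminescence, read 30 min post-addition at room temperature, reported viability.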

[6] = qHTS assay to identify small molecule antagonists of the retinoid-related orphan receptor gamma (ROR-gamma) signaling pathway - cell viability counter screen (AID 1159520); also: % is scaled to controls: 0 for no effect and ±100 for the full control effect; nearly all actives have a fitted effect of over 50% in size
Method in brief: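 Cytotoxicity was read from cellular ATP (CellTiter-Glo luminescence) after 16 hr at 37 C with 1 uM doxycycline induction. The inducer was added 2 hr after compound transfer to Tet-on ROR gamma CHO cells.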

[7] = biological target: Nuclear receptor ROR-gamma (Homo sapiens) (UniProt P51449); experiment: qHTS assay to identify small molecule antagonists of the retinoid-related orphan receptor gamma (ROR-gamma) signaling pathway (AID 1159521;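 also: CHO cells with doxycycline inducible ROR-gamma driving an RORE luciferase reporter; top concentration of the series differs between compounds; % is scaled to controls: 0 for no effect and ±100 for the full control effect; nearly all actives have a fitted effect of over 50% in size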)
Method in brief: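 Decreased RORE-driven luciferase luminescence indicates antagonism. Tet-on RORγ CHO cells received compound, then 1 uM final doxycycline 2 h later; signal read after 16 h incubation.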

[8] = qHTS assay to identify small molecule agonists of the AP-1 signaling pathway - cell viability counter screen (AID 1159525; calls by dose curve; also: nearly all actives have a fitted effect of over 55% in size)
Method in brief: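 Intracellular ATP by Cell Titer Glo luminescence (30 min, RT) in the same ME-180 AP-1-bla wells after the 5 h compound exposure at 37 °C. Normalised to tetra n-octyl ammonium bromide and DMSO controls.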

[9] = qHTS assay to identify small molecule agonists of the AP-1 signaling pathway (AID 1159526; calls by dose curve; also: % is scaled to controls: 0 for no effect and ±100 for the full control effect)
[10] = biological target: Retinoic acid receptor RXR-alpha (Homo sapiens) (UniProt P19793); experiment: qHTS assay to identify small molecule agonists of the RXR signaling pathway (AID 1159527; calls by dose curve; also: % is scaled to controls: 0 for no effect and ±100 for the full control effect; nearly all actives have a fitted effect of over 35% in size)
Method in brief: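 16 hr incubation of compound-treated RXR-alpha-UAS-bla HEK 293T cells (2% charcoal-stripped FBS, 37 C) preceded a 2 hr room-temperature LiveBLAzer FRET substrate step and blue/green fluorescence measurement.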

[11] = qHTS assay to identify small molecule agonists of the RXR signaling pathway - cell viability counter screen (AID 1159529)
Method in brief: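 In this parallel viability measure, GeneBLAzer RXR-alpha HEK 293T cells (2% charcoal-stripped FBS) were given a 5 hr preincubation, treated with compounds 16 hr at 37 C, and read by CellTiter-Glo luminescence.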

[12] = qHTS assay to identify small molecule antagonists of the retinoid acid receptor (RAR) signaling pathway - cell viability counter screen (AID 1159551); also: % is scaled to controls: 0 for no effect and ±100 for the full control effect; nearly all actives have a fitted effect of over 35% in size
Method in brief: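 Cells (C3RL4) are plated, incubated overnight, dosed with compound in DMSO, then given retinol at 1 uM final. After 6 h at 37 C, CellTiter-Glo is added and luminescence read following 30 min at room temperature.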

[13] = qHTS assay to identify small molecule agonists of the retinoic acid receptor (RAR) signaling pathway (AID 1159553); also: % is scaled to controls: 0 for no effect and ±100 for the full control effect
Method in brief: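 Seed C3RL4 reporter cells at 1,000 per well and incubate overnight at 37 C. Add compounds in DMSO, incubate 6 hr. Add luciferase reagent, wait 30 min at room temperature, read luminescence.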

[14] = qHTS assay to identify small molecule antagonists of the vitamin D receptor (VDR) signaling pathway - cell viability counter screen (AID 743225)
Method in brief: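 Parallel cytotoxicity test: VDR-UAS-bla HEK 293T, 3 nM (final) 1-alpha,25-dihydroxyvitamin D3 with test compound, 16 h, 37C. Endpoint is CellTiter-Glo luminescence in the same wells.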

[15] = qHTS assay to identify small molecule antagonists of the retinoic acid receptor (RAR) signaling pathway (AID 1159552)
Method in brief: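 C3RL4 RARE-luc cells, overnight plating; retinol 1 uM final added right after compound; 6 hr 37 C; luciferase read at 30 min RT.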

[16] = qHTS assay to identify small molecule antagonists of the estrogen related receptor (ERR) signaling pathway - cell viability counter screen (AID 1224818)
Method in brief: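 ERR cells, 2,000/well; 6 h settle at 37 C/5% CO2; compound pin transfer (DMSO); 17.5 h at 37 C; CellTiter-Fluor, 30 min, fluorescence read.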

[17] = qHTS assay to identify small molecule antagonists of the estrogen related receptor signaling pathway with the pleiotropic PPARgamma coactivator (PGC) cell viability counter screen (AID 1224822)
Method in brief: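 Multiplexed viability counter screen run in PGC/ERR cells treated with compounds for 17.5 h at 37 C; live-cell protease signal measured by CellTiter-Fluor fluorescence.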

Sequence of Retinoic acid receptor RXR-alpha (Homo sapiens) (P19793 whole entry, looked up): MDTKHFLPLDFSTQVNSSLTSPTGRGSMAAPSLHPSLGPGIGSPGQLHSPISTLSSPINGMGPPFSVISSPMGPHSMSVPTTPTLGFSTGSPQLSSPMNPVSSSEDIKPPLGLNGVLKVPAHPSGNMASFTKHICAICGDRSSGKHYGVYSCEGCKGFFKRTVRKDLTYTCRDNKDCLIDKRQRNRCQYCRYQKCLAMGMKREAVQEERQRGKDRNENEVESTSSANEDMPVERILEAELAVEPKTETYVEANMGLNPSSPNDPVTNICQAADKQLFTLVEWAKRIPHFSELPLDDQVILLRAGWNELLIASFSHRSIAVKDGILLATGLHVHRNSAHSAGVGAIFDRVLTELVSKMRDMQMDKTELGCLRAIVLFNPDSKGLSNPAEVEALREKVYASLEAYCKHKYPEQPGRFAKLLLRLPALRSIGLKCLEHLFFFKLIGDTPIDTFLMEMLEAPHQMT

CCN(C)C(=O)Oc1cccc([C@H](C)N(C)C)c1
inactive: Potency [1] | outcome [2] | outcome [3] | outcome [4] | Potency [5] | outcome [6] | outcome [7] | outcome [8] | outcome [9] | Potency [10] | outcome [11] | outcome [12] | Potency [13]

COc1ccc2nc(SCc3ncc(C)c(OC)c3C)[nH]c2c1
inactive: Potency [1] | outcome [14] | outcome [2] | outcome [3] | outcome [4] | Potency [5] | outcome [6] | outcome [7] | outcome [8] | outcome [9] | Potency [10] | outcome [11] | outcome [12] | outcome [15]

Nc1cccc(O)c1
inactive: outcome [2] | outcome [3] | outcome [4] | Potency [5] | outcome [6] | outcome [7] | outcome [8] | outcome [9] | Potency [10] | outcome [11] | outcome [12] | outcome [15] | Potency [13]

CN(C)CCOCCO
inactive: Potency [1] | outcome [2] | outcome [3] | outcome [4] | Potency [5] | outcome [6] | outcome [7] | outcome [8] | outcome [9] | Potency [10] | outcome [11] | outcome [12]

O=C1c2ccccc2C(=O)C1c1ccccc1
inactive: Potency [1] | outcome [14] | outcome [2] | outcome [3] | outcome [4] | Potency [5] | outcome [6] | outcome [7] | outcome [8] | outcome [9] | Potency [10] | outcome [11] | outcome [12] | outcome [15] | Potency [13]

NCCN1CCOCC1
inactive: Potency [1] | outcome [14] | outcome [2] | outcome [3] | outcome [4] | Potency [5] | outcome [6] | outcome [7] | outcome [8] | outcome [9] | Potency [10] | outcome [11] | outcome [12] | outcome [15] | Potency [13]

Brc1ccc(-c2ccccc2)cc1
inactive: Potency [1] | outcome [2] | outcome [3] | outcome [4] | Potency [5] | outcome [6] | outcome [7] | outcome [8] | outcome [9] | Potency [10] | outcome [11] | outcome [12] | Potency [13]

CCCCOCCOC(=O)COc1nc(Cl)c(Cl)cc1Cl
inactive: Potency [1] | outcome [14] | outcome [2] | outcome [3] | outcome [4] | Potency [5] | outcome [6] | outcome [7] | outcome [8] | outcome [9] | Potency [10] | outcome [11] | outcome [12] | outcome [15]

CC(N)C(=O)OC(C)(C)Cc1ccc(Cl)cc1 (stereo unspecified)
inactive: Potency [1] | outcome [14] | outcome [2] | outcome [3] | outcome [4] | Potency [5] | outcome [6] | outcome [7] | outcome [8] | outcome [9] | Potency [10] | outcome [11] | outcome [12] | outcome [15] | Potency [13]

ClCCCl
inactive: Potency [1] | outcome [2] | outcome [3] | outcome [4] | Potency [5] | outcome [6] | outcome [7] | outcome [8] | outcome [9] | Potency [10] | outcome [11] | outcome [12]

Oc1cn2c(n1)Nc1ccc(Cl)c(Cl)c1C2
inactive: Potency [1] | outcome [2] | outcome [3] | outcome [4] | Potency [5] | activity, negative = cytotoxicity [6] -0.0979% [at 19 µM] | activity change, negative = inhibition [7] 0.185% [at 19 µM] | viability change, negative = cytotoxic [8] -0.119% [at 15.8 µM] | activation [9] 0.89% [at 15.8 µM] | activation [10] 5.44% [at 15.8 µM] | activity change, negative = cytotoxicity [11] -0.221% [at 15.8 µM] | activity change, negative = cytotoxicity [12] 3.75% [at 19 µM]

CCCCCCCCC1CCC(=O)O1 (stereo unspecified)
inactive: Potency [1] | outcome [14] | outcome [2] | outcome [3] | outcome [4] | Potency [5] | outcome [6] | outcome [7] | outcome [8] | outcome [9] | Potency [10] | outcome [11] | outcome [12] | outcome [15]

CC(C)C[C@H](NC(=O)CNC(=O)[C@H](Cc1ccc(O)cc1)NC(=O)[C@H](CO)NC(=O)[C@H](Cc1c[nH]c2ccccc12)NC(=O)[C@H](Cc1cnc[nH]1)NC(=O)[C@@H]1CCC(=O)N1)C(=O)N[C@@H](CCCN=C(N)N)C(=O)N1CCC[C@H]1C(=O)NCC(N)=O (stereo in doubt)
inactive: Potency [1] | outcome [2] | outcome [3] | outcome [4] | Potency [5] | outcome [6] | outcome [7] | outcome [8] | outcome [9] | Potency [10] | outcome [11] | outcome [12] | Potency [13]

CC(C)NCC(O)COc1ccc(COCCOC(C)C)cc1 (stereo unspecified)
inactive: Potency [1] | outcome [2] | outcome [3] | outcome [4] | Potency [5] | outcome [6] | outcome [7] | outcome [8] | outcome [9] | Potency [10] | outcome [11] | outcome [12] | outcome [16] | outcome [17]

O=C(Nc1ccc(Cl)c(Cl)c1)C1CC1
inactive: Potency [1] | outcome [14] | outcome [2] | outcome [3] | outcome [4] | Potency [5] | outcome [6] | outcome [7] | outcome [8] | outcome [9] | Potency [10] | outcome [11] | outcome [12] | outcome [15] | Potency [13]

NS(=O)(=O)c1ccc(NC(=O)CCC(=O)O)cc1
inactive: Potency [1] | outcome [2] | outcome [3] | outcome [4] | Potency [5] | outcome [6] | outcome [7] | outcome [8] | outcome [9] | Potency [10] | outcome [11] | outcome [12]

CCCN1C[C@H](CSC)C[C@@H]2c3cccc4[nH]cc(c34)C[C@H]21
inactive: Potency [1] | outcome [14] | outcome [2] | outcome [3] | outcome [4] | Potency [5] | outcome [6] | outcome [7] | outcome [8] | outcome [9] | Potency [10] | outcome [11] | outcome [12] | outcome [16] | outcome [17]
